Measurements: the supplement of paper PMC3334620
In all, about 33,000 sequences were measured (“E-score (-0.5 to 0.5)”: median about -0.012, highest 2% from about 0.27 on). The list comes from a sample in which the highest values are over-represented; it also holds similar and randomly drawn sequences.

Target: T1, Vhr1 (UniProt P40522)
T1 sequence: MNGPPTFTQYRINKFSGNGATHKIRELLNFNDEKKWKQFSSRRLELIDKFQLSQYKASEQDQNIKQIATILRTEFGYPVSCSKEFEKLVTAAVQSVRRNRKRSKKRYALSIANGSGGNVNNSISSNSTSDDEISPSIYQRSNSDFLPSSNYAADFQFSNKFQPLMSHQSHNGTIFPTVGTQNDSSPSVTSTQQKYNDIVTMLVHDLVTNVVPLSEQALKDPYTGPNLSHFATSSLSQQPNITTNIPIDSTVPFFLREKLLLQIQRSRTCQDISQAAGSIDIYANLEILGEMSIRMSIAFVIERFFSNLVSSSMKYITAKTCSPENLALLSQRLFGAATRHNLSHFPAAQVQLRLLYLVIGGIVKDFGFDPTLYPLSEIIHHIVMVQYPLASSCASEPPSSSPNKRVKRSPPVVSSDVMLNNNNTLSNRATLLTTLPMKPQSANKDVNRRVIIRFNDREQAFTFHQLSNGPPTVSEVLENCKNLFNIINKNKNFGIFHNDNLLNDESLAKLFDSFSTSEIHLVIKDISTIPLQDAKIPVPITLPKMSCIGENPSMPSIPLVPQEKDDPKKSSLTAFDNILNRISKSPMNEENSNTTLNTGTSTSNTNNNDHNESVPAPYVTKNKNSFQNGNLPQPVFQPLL
Experiment: PBM E-score (8-mer binding enrichment) (E-score (-0.5 to 0.5)); higher = stronger / more preferred TF binding
Conditions: protein concentration: 200 nM; construct: GST-full length
Method: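 Universal 'all 10-mer' protein binding microarrays (Agilent AMADID 015681) probed with GST-tagged S. cerevisiae TFs (full-length or DBD) made by in vitro transcription/translation (PURExpress), about 100-200 nM. Bound TF was detected with fluorescent anti-GST. Each ungapped 8-mer (which stands for itself and its reverse complement) is scored by the PBM enrichment score (E-score), a modified Wilcoxon-Mann-Whitney statistic from -0.5 to +0.5, computed with the Universal PBM Analysis Suite. Scale: above 0.35 generally sequence-specific binding.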

Sequence	PBM E-score
ACTGGCTG	0.0954
TCACACCA	0.17
AATGACGC	0.00169
AGGTGTGC	0.163
AGGGGGCA	-0.151
CCAATGAC	0.285
AGCCATGG	0.281
ACCCAGCT	0.0775
AGTAGTCC	0.0701
AGTCAACC	0.373
GTGTGCGA	0.0262
GACAGACA	0.294
AATGTCTC	0.137
CCTCCGAC	-0.0621
CTAAGAAA	-0.112
ATTTTGCC	-0.15
AGGTGACG	-0.0476
GAAAATTC	-0.274
AGATGACA	0.0194
CATGATTA	0.369
GCCCTCCA	-0.133
ATATGGAA	0.178
CCCGCGGG	0.102
CAGCGCAC	-0.152
GGAGTCAA	0.354

Sequence	PBM E-score
GGTGACCA	-0.0328
GTAGCTTA	0.00186
CCTTGCGA	-0.0209
GAGGAAGC	-0.151
GGTCGAAC	0.00191
CCGACTCC	0.45
CGCGATTC	0.278
GGAATCCC	0.034
ACCTTCTG	0.167
ATGAACCA	0.294
GTGAATGA	0.0662
CGAGCGAG	0.262
ACGATAAT	0.0207
CATCGATC	0.016
ATAGGGTC	0.197
AACTGGCT	-0.204
TCGTCACA	0.0377
CTATGAAC	0.107
CCCTACTC	-0.067
AGGAGGGC	-0.11
ATCATGCG	0.283
GCTTGCAA	0.0649
ACCGCGGT	0.0486
ATATTATA	0.058
CTGACTAC	0.361

Sequence	PBM E-score
CAACAATC	0.273
TGACAACA	0.115
ACAATCAT	0.231
ACGACTCG	0.327
AGTGTACG	0.163
ACGCTAGC	-0.322
CACACTCG	0.224
AAAGACGC	-0.154
TAAGCCGA	-0.13
ACCATGTG	0.295
AGCTGACC	0.116
CCACTCAA	0.133
CAGTCGAC	0.197
TACTCACA	0.285
CACTACCA	0.208
AATGTTGA	0.043
GTACTTCA	0.114
GGTGCTGA	0.042
ATGTGTCA	0.143
CTTTAACC	-0.127
AGAGACTG	0.0515
AGTCGCGA	0.305
AATCTAGC	-0.218
AACCGCGT	0.0481
ACCTGACG	-0.0943

Sequence	PBM E-score
TCTTAACA	-0.0919
GCGAATCC	0.0147
AGAAAATG	-0.163
AGTGTCGC	0.138
GCCATGCC	0.00234
ACTACACA	0.327
CCTATGAC	0.0237
GCTCATAA	0.0821
ACGGTCAC	-0.0582
CTACCTGC	-0.0175
GGCCAGGA	-0.105
GTAGTCAC	0.441
AAGCTAGT	-0.0022
ACTGACCC	0.0589
GACTACCA	0.306
GAATCAGC	0.307
AAAGTCAT	0.256
GCGTGGCA	-0.22
GGTGAGGA	0.00616
ACTATCTA	0.184
CTTAAGTA	-0.199
TCTAGTCA	0.218
ATCATCAG	0.0874
GAATGCAC	0.109
AATGAGAC	-0.113

Sequence	PBM E-score
ACTGGCCT	-0.135
ACTCATGA	0.369
ATAGTCAC	0.41
CCTAGTAC	0.0265
GATGCTGA	0.0169
ATATCTTC	0.11
GCAGGCCA	0.117
GAGTCCGC	0.224
AGGCAAGG	-0.292
TACAGTCA	0.294
GGCAGTCA	0.345
CGGAATCA	0.412
GAATTTCC	-0.0327
GCCCCTCA	-0.0991
ACCCTAAT	-0.0655
ATTGAGAC	0.18
TATAGTCA	0.318
GAGGTTGC	-0.0739
AACAGCCG	-0.0956
CGGAGATC	-0.0653
CTCAATCC	-0.0448
AGTCAGTG	0.375
AAGTCACA	0.246
AATCAAAT	-0.0562
GGACTATA	0.0737

Sequence	PBM E-score
CCGAATGA	0.166
CGTCATAC	0.189
ACCCATAC	0.222
GATACTGA	0.159
GAGTAACC	0.106
AGCGAGTC	0.275
CACGCAGG	-0.0242
CAGATAAG	-0.0755
ATGAGTCG	0.462
CTTATCGC	-0.0118
GCAGATTA	0.0608
GGTCATTA	-0.0362
ATTCATTG	0.0738
CCAATGGG	-0.103
GGGGCCCA	-0.0152
ACACGGAT	0.287
CCACACCC	0.197
CGAGACTC	0.309
AACTTTTG	-0.205
AACGGTCC	-0.263
CGATAGGA	0.129
ATTCAGGG	0.108
ACTCTCAT	0.027
TCGCTGAA	0.0432
GGACTCAA	0.143

Sequence	PBM E-score
CGTCGACC	-0.00578
GTAGTCCA	-0.0646
GAGTCTGC	-0.0315
AGAGTCAT	0.45
CCTGATTA	0.158
CCCCGCTA	-0.0924
CCGCATGA	0.146
CCGCGCGA	0.22
CGCGGGGA	0.292
CAGATTAG	-0.0795
CAGAATCA	0.313
CTAAAACA	-0.0504
GATCCATC	0.194
CTCGTGAC	0.273
ATTCGGTG	0.106
ATGCATCC	-0.152
ATGGGTGC	0.0292
ATGTAGCG	-0.0682
GCTAATCA	0.262
ACTATGAA	0.0955
GACCCACA	0.284
ACAGGTCC	-0.195
